Bioassay records as filed in PubChem.
HPGD inh: qHTS Assay for Inhibitors of HPGD (15-Hydroxyprostaglandin Dehydrogenase) | actives 4.3% (n = 150,000) | 15-hydroxyprostaglandin dehydrogenase [NAD(+)] (Homo sapiens), P15428 | Potency, µM, without a hit: at the top dose activity change, negative = inhibition, usual class: inhibitors | purified HPGD, NADH fluorescence kinetic, PGE2 substrate; note: potency is the fitted concentration of half-maximal effect
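NADH formation kinetics: reaction with 30 uM PGE2 and 1 mM NAD+ (final), 20 nM enzyme, Tris-HCl pH 8 with Tween 20, after 15 min compound preincubation at room temperature. Fluorescence change, last versus first of five reads.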
LMNA splice mod: qHTS Assay for Modulators of Lamin A Splicing; HeLa LMNA splicing GFP/RFP minigene ratio, 48 h; Potency, µM (series often up to 46.1 µM), without a hit: top-dose ratio change, negative = inhibition, actives largely listed as inhibitors; actives 0.01% (n = 200,000); active = well fitted inhibition curve with a large enough effect in the signal ratio, with a control signal flat, not every such curve was filed as active; inconclusive = small, poorly fitted or top-dose-only effect, or effect the other way, or a change in a side signal; the % refers to the signal ratio; note: potency is the fitted concentration of half-maximal effect
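S3 HeLa cells stably expressing lamin A-EGFP splicing minigene plus DsRed2, 600 cells/well, 48 h compound exposure at 37C. Laser-scanning cytometry; analysed as GFP (500-530 nm)/RFP (575-640 nm) total intensity ratio; 0.5% DMSO vehicle.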
KinaseGlo FLuc: Counterscreen for Luciferase (Kinase-Glo TM) Inhibition. Luciferin 4-monooxygenase (Photuris pensylvanica), Q27757. Potency, µM (series often up to 38.3 µM), for the others: at the highest dose activity change, negative = inhibition, actives largely listed as inhibitors. Kinase-Glo luciferase, ATP luminescence, 8 min. actives 0.28% (n = 200,000); active = well fitted inhibition curve with a large enough effect; inconclusive = small, poorly fitted or top-dose-only effect; note: potency is the fitted concentration of half-maximal effect; nearly all actives have a fitted effect of over 60% in size
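Kinase-Glo luciferase light output from ATP and luciferin was measured with 10 uM ATP, within the enzyme's linear range. Buffer: 50 mM imidazole pH 7.2, 50 mM KCl, 7 mM MgCl2, 0.01% Tween 20, 0.05% BSA; luminescence read after 8 min at ambient temperature.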
ALDH1A1 block: qHTS Assay for Inhibitors of Aldehyde Dehydrogenase 1 (ALDH1A1). Aldehyde dehydrogenase 1A1 (Homo sapiens), P00352. Purified ALDH1A1, NADH fluorescence, propionaldehyde substrate. Potency, µM (series often up to 75.3 µM), inactives show top-dose activity, negative = inhibition, usual class: inhibitors. actives 7.3% (n = 220,000);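 note: potency is the fitted concentration of half-maximal effect; plate controls were no enzyme wells and a reference inhibitor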
Target sequence (P00352 whole entry, looked up): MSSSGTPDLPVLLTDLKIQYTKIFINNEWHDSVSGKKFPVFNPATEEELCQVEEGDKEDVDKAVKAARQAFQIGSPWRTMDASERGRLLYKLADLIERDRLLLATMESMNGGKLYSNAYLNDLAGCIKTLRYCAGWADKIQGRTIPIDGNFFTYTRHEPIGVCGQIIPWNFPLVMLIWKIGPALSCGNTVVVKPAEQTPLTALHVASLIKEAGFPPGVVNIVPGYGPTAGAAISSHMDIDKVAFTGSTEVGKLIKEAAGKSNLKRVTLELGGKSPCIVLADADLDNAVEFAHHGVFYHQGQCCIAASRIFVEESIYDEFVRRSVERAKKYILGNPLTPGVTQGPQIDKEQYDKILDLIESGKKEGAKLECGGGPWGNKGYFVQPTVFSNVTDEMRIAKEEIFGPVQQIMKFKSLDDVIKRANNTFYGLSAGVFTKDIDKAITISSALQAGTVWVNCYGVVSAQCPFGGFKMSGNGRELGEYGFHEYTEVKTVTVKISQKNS
PNC assembly inh: High Content Assay for Compounds that inhibit the Assembly of the Perinucleolar Compartment; PC3M PTB-GFP, PNC prevalence imaging, 16 h; active compounds read low; activity change (PNC), negative = inhibition, % at 10 µM; AID 2417, 2010; actives 3.1% (n = 140,000);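 active = readout at or below -70, meaning at least 70% loss of cells showing the perinucleolar compartment, a nuclear body marking cancer cells; inconclusive = readout between -30 and a set limit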;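 note: plate controls were DMSO wells for no effect and camptothecin positive control wells for full effect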
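PC3M cells stably expressing PTB-GFP, 750–1000 cells/well, treated 16 h at 37 °C with compound (23 nl of library stock), in duplicate. After paraformaldehyde fixation and Hoechst stain, imaged at 20x; PNC prevalence scored by image analysis.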
Numbers without * were called inactive; [ ] = another dose, or the depositor's remark. Sampled rows, rich in hits. Any-hit rate of the full collection: about 10%. Unless noted, calls come from the whole dose curve; as a rule, active = well fitted inhibition curve with a large enough effect (not every such curve was filed as active); inconclusive = small, poorly fitted or top-dose-only effect, or another doubt; inactive = no such curve, though single readings can be large or run the other way. Unless noted, % is set by controls: 0 for no effect and ±100 for the full control effect.

How did CCC1Oc2ccc(Cl)cc2N(CC(=O)NCCc2ccc(Cl)cc2)C1=O (stereo not given) do in these assays?
LMNA splice mod: -12.8%[46 µM]

What do the screens show for `Cc1c(NC(=O)COC(=O)COc2ccc(Nc3ccccc3)cc2)c(=O)n(-c2ccccc2)n1C`?
KinaseGlo FLuc: -0.2%; ALDH1A1 block: 22.4µM*

Results for O=C1C(=Cc2ccc(Br)o2)C(=O)c2ccccc21 ?
HPGD inh: 31.6µM*; LMNA splice mod: -13.5%; KinaseGlo FLuc: -6.5%; ALDH1A1 block: -3.8%; PNC assembly inh: inconclusive

Results for CC(=O)NC(=S)NNC(=O)COc1ccc(Br)cc1 ?
LMNA splice mod: 19.2%[46 µM]; KinaseGlo FLuc: 0.6%; ALDH1A1 block: 17.8µM*

What do the screens show for `O=C(CSc1ncn(-c2ccccc2)n1)Nc1nc2ccccc2s1`?
HPGD inh: 22.4µM*; LMNA splice mod: 6.8%; KinaseGlo FLuc: 5.5%; ALDH1A1 block: 12.6µM*; PNC assembly inh: 30.7

How did CC(/C=C/c1ccccc1)=N\Nc1nc(-c2ccccc2)cs1 do in these assays?
HPGD inh: -18.2%; LMNA splice mod: inconclusive; KinaseGlo FLuc: 1.5%; ALDH1A1 block: inconclusive; PNC assembly inh: -85.3*

How did OCCC1CN(Cc2c(O)ccc3ccccc23)CCN1CCc1ccccc1 (stereo not given) do in these assays?
LMNA splice mod: inconclusive; KinaseGlo FLuc: 0.0%; ALDH1A1 block: 11.2µM*

What do the screens show for `COc1cc(C)c(C)cc1S(=O)(=O)N1CCN(Cc2ccccc2)CC1`?
HPGD inh: -14.3%; LMNA splice mod: -5.5%; KinaseGlo FLuc: 4.2%; ALDH1A1 block: inconclusive; PNC assembly inh: -13.2

What do the screens show for `CCCCc1nc2c(c3c1C[C@H](C)OC3)CN(C(=O)NCCc1c[nH]c3ccccc13)CC2`?
HPGD inh: -0.1%; LMNA splice mod: -5.3%[9.22 µM]; KinaseGlo FLuc: -3.8%[7.66 µM]; ALDH1A1 block: 13.8%[13.5 µM]

What do the screens show for `CCOc1ccc(C(=O)NCC(=O)OCC(=O)N2CCCCC2)cc1`?
HPGD inh: -2.6%; LMNA splice mod: -1.3%; KinaseGlo FLuc: -3.0%; ALDH1A1 block: 6.5%; PNC assembly inh: 31.9

Results for COc1cc(O)c(NC(C)=O)c2nonc12 ?
HPGD inh: -4.1%; LMNA splice mod: -3.0%; KinaseGlo FLuc: 15.6%; ALDH1A1 block: -4.3%; PNC assembly inh: -87.8*

How did O=C(Nc1ccccc1F)c1ccc(COc2ccc(Cl)cc2Cl)o1 do in these assays?
HPGD inh: -15.5%; LMNA splice mod: -13.5%; KinaseGlo FLuc: 1.6%; ALDH1A1 block: 28.2µM*; PNC assembly inh: 22.5

What do the screens show for `CCCCC[C@H](O)/C=C\[C@@H]1[C@H](O)CC(=O)[C@@H]1CCCCCCC(=O)O`?
HPGD inh: -23.9%; LMNA splice mod: inconclusive; KinaseGlo FLuc: 3.0%[17.1 µM]; ALDH1A1 block: 1.2%[20.9 µM]

Results for CCOc1ccc(CNC(=O)c2oc3c(c2C)-c2nn(Cc4cccc(Cl)c4)cc2CC3)cc1 ?
LMNA splice mod: 8.1%[46 µM]

What do the screens show for `COc1cccc(NC(=S)N2CCn3cccc3C2c2cccnc2)c1` (stereo not given)?
LMNA splice mod: -19.1%[46 µM]; KinaseGlo FLuc: 3.4%; ALDH1A1 block: 14.1µM*

Results for CCCNC(=O)C1CCN(S(=O)(=O)c2ccc3c(c2)CCCN3C(C)=O)CC1 ?
LMNA splice mod: 13.7%[46 µM]

What do the screens show for `CN(C)C[C@@H](O)c1ccc(Cl)c2ccccc12`?
HPGD inh: -8.7%; KinaseGlo FLuc: -3.9%[7.66 µM]; ALDH1A1 block: -6.3%[13.5 µM]

Results for CC1(C)Cc2c(sc(NC(=O)c3ccccc3)c2C(=O)O)CO1 ?
KinaseGlo FLuc: -2.2%; ALDH1A1 block: 22.4µM*

How did Cc1ccc(Cn2c(CN3CCC(C(=O)NCC(C)c4ccccc4)CC3)cc3ccccc32)cc1 (stereo not given) do in these assays?
LMNA splice mod: -27.7%[46 µM]
